Test results from PubChem BioAssay (Tox21).
Inconclusive results are not listed. Where a call stands in place of a potency, no number is given. Active and inactive are the calls of the source. Calls follow the shape of the dose curve; as a rule, active = well fitted curve in the direction sought with a large enough effect in the repeat runs; inconclusive = weak or mixed curves; inactive = no such curve, though single readings can be large; an effect the other way counts as inactive or inconclusive.

Assay: qHTS assay to identify small molecule HDAC inhibitors - cell viability counter screen (AID 1259365); also: nearly all actives have a fitted effect of over 50% in size
Conditions: HCT-116 viability, CellTiter-Glo ATP luminescence, 2 h; series mostly up to 92.4 µM
Summary of the method: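 After overnight seeding at 1,500 cells per well, wild-type HCT-116 cultures took up compounds in DMSO for 2hr at 37 C. Viable cell content came from luminescence with CellTiter-Glo.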

Compound	Potency
CC(C)C(=O)OCCOc1ccccc1	inactive
CC(C)(C)C1(CCc2ccc(Cl)cc2)CO1 (centres undefined)	inactive
OCC(CO)n1cnc(-c2ccc(F)cc2)c1-c1ccnc(Oc2ccccc2)n1	inactive
COc1cc(S(=O)(=O)Nc2ccccc2)c(OC)cc1N	inactive
CC(=O)OCCC1CCCCC1	inactive
CC(=O)NNC(C)=O	inactive
CC(C)c1ccc(C#N)cc1	inactive
CC[C@H]1OC(=O)[C@H](C)[C@@H](O[C@H]2C[C@@](C)(OC)[C@@H](O)[C@H](C)O2)[C@H](C)[C@@H](O[C@@H]2O[C@H](C)C[C@H](N(C)C)[C@H]2O)[C@](C)(O)C[C@@H](C)CN(C)[C@H](C)[C@@H](O)[C@]1(C)O	inactive
CCN(CC)CC(=O)Nc1c(C)cccc1C(=O)OC	inactive
C/C(C=O)=C\c1ccccc1	inactive
CC(CO)(CO)C(=O)O	inactive
O=P(O)(O)Oc1ccccc1	inactive
CCOCCC(=O)OCC	inactive
ClC1=C(Cl)C1(Cl)Cl	inactive
O=C(c1ccccc1)C1CCC1	inactive
O=C(O)c1cccc(C[C@@H]2COc3ccc(OCc4nc5cc(F)ccc5s4)cc3[C@@H]2O)c1	inactive
CCSC(=O)N(CC)CC	inactive
COC(OC)OC	inactive
O=C(NS(=O)(=O)/C=C/c1ccccc1)c1ccc(F)cc1Cl	inactive
O=C(O)c1cccc(Oc2ccccc2)c1	inactive

Compound	Potency
COC(=O)c1sccc1S(N)(=O)=O	inactive
CCOC(=O)C(C)O (centres undefined)	inactive
COC(=O)Nc1nc2ccc(C(=O)C3CC3)cc2[nH]1	inactive
CC(C)(O)CCc1ccccc1	inactive
C=C(C)C(=O)OCCC(F)(F)C(F)(F)C(F)(F)C(F)(F)C(F)(F)C(F)(F)F	inactive
O=C(O)CO	inactive
COc1ccc(-n2nc(C(F)F)cc2-c2ccc(S(C)=O)cc2)cc1 (centres undefined)	inactive
O=[N+]([O-])c1ccc2ncccc2c1	inactive
O=C(/C=C/c1ccc([N+](=O)[O-])cc1)c1ccccc1	inactive
COC(C)(C)OC	inactive
C=CCOC(=O)COCCC(C)C	inactive
NC(=O)c1ccccc1[N+](=O)[O-]	inactive
CCC(CO)(CO)[N+](=O)[O-]	inactive
CC(C)OC(=O)c1ccccc1C(=O)OC(C)C	inactive
Cc1ccc(N(CCO)CCO)cc1	inactive
CCOc1ncc(F)c(=O)[nH]1	inactive
FC(F)(F)C(F)(F)C(F)(F)C(F)(F)CCI	inactive
CC(C)c1ccc(C(=O)N=C(N)N)cc1S(C)(=O)=O	inactive
CC(C)(C)CCCCCCOC(=O)c1ccccc1C(=O)OCCCCCCC(C)(C)C	inactive

Assay: qHTS assay to identify small molecule agonists of the sonic hedgehog signaling (Shh) pathway - cell viability counter screen (AID 1259366); also: nearly all actives have a fitted effect of over 50% in size
Conditions: NIH/3T3 Gli1-Luc viability, CellTiter-Fluor, 24 h; series mostly up to 92.4 µM
Summary of the method: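 Same-well cytotoxicity read. Gli1-Luc reporter 3T3 cells; compounds 24hr, 37C/5% CO2; CellTiter-Fluor fluorescence.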

Compound	Potency
CC(C)C(=O)OCCOc1ccccc1	inactive
CC(C)(C)C1(CCc2ccc(Cl)cc2)CO1 (centres undefined)	inactive
OCC(CO)n1cnc(-c2ccc(F)cc2)c1-c1ccnc(Oc2ccccc2)n1	inactive
COc1cc(S(=O)(=O)Nc2ccccc2)c(OC)cc1N	inactive
CC(=O)OCCC1CCCCC1	inactive
CC(=O)NNC(C)=O	inactive
CC(C)c1ccc(C#N)cc1	inactive
CCN(CC)CC(=O)Nc1c(C)cccc1C(=O)OC	inactive
C/C(C=O)=C\c1ccccc1	inactive
CC(CO)(CO)C(=O)O	inactive
O=P(O)(O)Oc1ccccc1	inactive
CCOCCC(=O)OCC	inactive
ClC1=C(Cl)C1(Cl)Cl	inactive
O=C(c1ccccc1)C1CCC1	inactive
O=C(O)c1cccc(C[C@@H]2COc3ccc(OCc4nc5cc(F)ccc5s4)cc3[C@@H]2O)c1	inactive
CCSC(=O)N(CC)CC	inactive
COC(OC)OC	inactive
O=C(NS(=O)(=O)/C=C/c1ccccc1)c1ccc(F)cc1Cl	inactive

Compound	Potency
O=C(O)c1cccc(Oc2ccccc2)c1	inactive
COC(=O)c1sccc1S(N)(=O)=O	inactive
CCOC(=O)C(C)O (centres undefined)	inactive
COC(=O)Nc1nc2ccc(C(=O)C3CC3)cc2[nH]1	inactive
CC(C)(O)CCc1ccccc1	inactive
C=C(C)C(=O)OCCC(F)(F)C(F)(F)C(F)(F)C(F)(F)C(F)(F)C(F)(F)F	inactive
O=C(O)CO	inactive
COc1ccc(-n2nc(C(F)F)cc2-c2ccc(S(C)=O)cc2)cc1 (centres undefined)	inactive
O=[N+]([O-])c1ccc2ncccc2c1	inactive
COC(C)(C)OC	inactive
C=CCOC(=O)COCCC(C)C	inactive
NC(=O)c1ccccc1[N+](=O)[O-]	inactive
CCC(CO)(CO)[N+](=O)[O-]	inactive
Cc1ccc(N(CCO)CCO)cc1	inactive
CCOc1ncc(F)c(=O)[nH]1	inactive
FC(F)(F)C(F)(F)C(F)(F)C(F)(F)CCI	inactive
CC(C)(C)CCCCCCOC(=O)c1ccccc1C(=O)OCCCCCCC(C)(C)C	inactive

Assay: qHTS assay to identify small molecule antagonists of the sonic hedgehog signaling (Shh) pathway - cell viability counter screen (AID 1259367); also: nearly all actives have a fitted effect of over 55% in size
Conditions: NIH/3T3 Gli1-Luc viability, CellTiter-Fluor, 24 h; series mostly up to 92.4 µM
Summary of the method: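 Fluorescence read-out (CellTiter-Fluor, 1 hr at 37C) taken after 23 hr compound treatment of 3T3 Gli1-Luc cells stimulated with conditioned medium. Cells were seeded at 2,000 per well and pre-incubated 4 hr.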

Compound	Potency
CC(C)C(=O)OCCOc1ccccc1	inactive
CC(C)(C)C1(CCc2ccc(Cl)cc2)CO1 (centres undefined)	inactive
COc1cc(S(=O)(=O)Nc2ccccc2)c(OC)cc1N	inactive
CC(C)c1ccc(C#N)cc1	inactive
CC[C@H]1OC(=O)[C@H](C)[C@@H](O[C@H]2C[C@@](C)(OC)[C@@H](O)[C@H](C)O2)[C@H](C)[C@@H](O[C@@H]2O[C@H](C)C[C@H](N(C)C)[C@H]2O)[C@](C)(O)C[C@@H](C)CN(C)[C@H](C)[C@@H](O)[C@]1(C)O	inactive
C/C(C=O)=C\c1ccccc1	inactive
CCOCCC(=O)OCC	inactive
O=C(c1ccccc1)C1CCC1	inactive
CCSC(=O)N(CC)CC	inactive
COC(OC)OC	inactive
O=C(O)c1cccc(Oc2ccccc2)c1	inactive
COC(=O)c1sccc1S(N)(=O)=O	inactive
CC(C)(O)CCc1ccccc1	inactive
C=C(C)C(=O)OCCC(F)(F)C(F)(F)C(F)(F)C(F)(F)C(F)(F)C(F)(F)F	inactive
COc1ccc(-n2nc(C(F)F)cc2-c2ccc(S(C)=O)cc2)cc1 (centres undefined)	inactive
O=[N+]([O-])c1ccc2ncccc2c1	inactive
O=C(/C=C/c1ccc([N+](=O)[O-])cc1)c1ccccc1	inactive
COC(C)(C)OC	inactive
C=CCOC(=O)COCCC(C)C	inactive
CCC(CO)(CO)[N+](=O)[O-]	inactive
CC(C)OC(=O)c1ccccc1C(=O)OC(C)C	inactive
Cc1ccc(N(CCO)CCO)cc1	inactive
CCOc1ncc(F)c(=O)[nH]1	inactive
FC(F)(F)C(F)(F)C(F)(F)C(F)(F)CCI	inactive
CC(C)c1ccc(C(=O)N=C(N)N)cc1S(C)(=O)=O	inactive
